The values that follow come from PubChem BioAssay AID485364 (National Center for Advancing Translational Sciences (NCATS), 2010).

The whole screen tested about 360,000 compounds, of which about 11,000 (3.1%) were called active. About 4% were inconclusive and are not listed. This is one part of a sample in which actives are shown more often than they occur. Unmarked numbers belong to inactive results. The call rests on the fitted dose curve; in most records, active means well fitted inhibition curve with a large enough effect; inconclusive means small, poorly fitted or top-dose-only effect; inactive means no such curve, though single readings can be large or run the other way.
On the % scale 0 is the no-effect control and ±100 the full control effect; potency means the concentration at half of the fitted maximal effect.

For the assay, the target named is Schistosoma mansoni thioredoxin glutathione reductase (TGR) (UniProt Q962Y6). The assay can be described thus: qHTS Assay for the Inhibitors of Schistosoma Mansoni Peroxiredoxins. Further: nearly all actives have a fitted effect of over 60% in size. The settings on record: purified TGR, DTNB reduction, TNB absorbance 405 nm; series mostly up to 114 µM; activity change, negative = inhibition: at the top concentration. The procedure, abridged: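 Kinetic colorimetric format: TGR-catalysed, NADPH-driven DTNB reduction monitored via TNB absorbance. Enzyme dispensed at 20 nM; compound exposure 15 min at room temperature before reaction start.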
Turning to `Cc1nccc(-c2ccc(-n3c(C)ccc3C)cc2)n1`, the Potency is 39.8 µM (active). Turning to `Cc1ccc(-n2c(-c3ccc(Cl)cc3)n[nH]c2=S)cc1`, the “activity change, negative = inhibition” value was 7.4%.

As for `O=C(Nc1ccc(C(=O)OCc2cc(=O)n3nc(C4CC4)sc3n2)cc1)c1ccc(F)cc1`, the “activity change, negative = inhibition” value was -6.43%. In the case of `Cc1ccc(CNS(=O)(=O)c2ccc(-c3cc(C(F)(F)F)on3)s2)cc1`, the “activity change, negative = inhibition” value was 6.71%. Same read-out and setting: to `COc1cccc(OCC(=O)NNC(=O)c2cnccn2)c1` belongs 3.38%; to `COC(=O)c1ccc(COC(=O)c2cnccn2)cc1`, 2.29%. As for `COC(=O)c1ccc(OC(=O)c2cnccn2)cc1`, the Potency was 56.2 µM (active). Regarding `COc1cccc(Cn2c(CNS(=O)(=O)c3ccc(Cl)s3)nc3cccnc32)c1`, the “activity change, negative = inhibition” value was -0.347%. `Cc1ccccc1C(CC(=O)c1cccs1)C(C#N)C#N` (stereo not drawn): the Potency is 3.16 µM (active). Consider `CCc1ccccc1NC(=O)CSc1nnc([C@@H](NC(=O)OC(C)(C)C)C(C)CC)o1` (stereo partly drawn), for which the “activity change, negative = inhibition” value is 1.47%.

`CCOc1cc(NC(=O)CCl)c(OCC)cc1NC(C)=O`: the Potency is 44.7 µM (active).

On to `Cc1ccc(-c2cc(C(=O)NC3CCN(Cc4ccccc4)CC3)c3ccccc3n2)cc1`, for which the “activity change, negative = inhibition” value was -2.12%. Still for that read-out and setting: as for `COC(=O)CCNc1ccc2c(c1)OCCO2`, the figure is -0.529%. Consider `COc1ccc(C(CCN(Cc2ccc(OC)c(OC)c2)C(=O)CCl)c2ccccc2)cc1` (stereo not drawn), for which the Potency is 8.91 µM (active). Consider `Oc1cc2c(cc1CN1CCN(c3ccccc3)CC1)OCO2`, for which the Potency is 1.58 µM (active).

Regarding `CCO[C@H]1OC(C(=O)O)=C[C@@H](C2CCCCC2)[C@@H]1CCCO`, the “activity change, negative = inhibition” value is -1.63%.

As for `COc1ccccc1CNC(=O)Cn1nc(C)c2nn(-c3ccc(Cl)cc3)c(C)c2c1=O`, the “activity change, negative = inhibition” value was 4.8%. Same read-out and setting: to `COC(=O)c1ccccc1NC(=O)c1ccc(COc2ccccc2Cl)o1` belongs 4.06%; to `Cc1ccc(N(CC(=O)NCc2ccc(Cl)cc2)S(=O)(=O)N(C)C)cc1`, 6.61%. Take `CCOc1ccc(NC(=O)Cn2c(=O)n(CCCC(=O)NCc3ccc4c(c3)OCO4)c(=O)c3ccccc32)cc1`: the “activity change, negative = inhibition” value is -0.638%. Same read-out and setting: to `O=C(Cc1ccc(S(=O)(=O)N2CCCC2)s1)NC1CCCCCC1` belongs -0.278%; to `CCC1CCCCN1S(=O)(=O)c1ccc(NC(=O)c2cc(=O)c3ccccc3o2)cc1` (stereo not drawn), 2.57%. For the molecule `CCc1cc2c(-c3ccccc3)cc(=O)oc2c2c1OCN(Cc1ccc(C)cc1)C2`, the “activity change, negative = inhibition” value was -3.03%.

As for `Cc1ccccc1CN1CCNC(=O)C1CC(=O)NCCC1=CCCCC1` (stereo not drawn), the “activity change, negative = inhibition” value is -11.2%. On the same count and under the same terms, as for `Cc1c(-c2ccccc2)n[nH]c1C(=O)N=Nc1c(O)[nH]c2ccccc12`, the figure is 5.01%. The same measure, in the same setting: as for `CNc1nnc(-c2ccco2)s1`, the figure is 0.0938%. Turning to `COc1ccc(-c2ccc(CCC(=O)O)n2-c2ccc(O)cc2)cc1`, the Potency is 39.8 µM (active). For `Cc1c(CNC2CCCCC2)c(C(=O)O)c(C)n1Cc1cccc(Cl)c1`, the “activity change, negative = inhibition” value was -3.74%.

Turning to `C#CCNC(=O)C1=C[C@@H](c2ccccc2)[C@H](CCCO)[C@@H](OCC)O1`, the Potency was 35.5 µM (active).

For the molecule `CCc1cc(CNC(=O)CC2C(=O)NCCN2CC2CCCCC2)on1` (stereo not drawn), the “activity change, negative = inhibition” value was -29.1% [at 57.1 µM]. With `CCCC(=O)Nc1ccc(NC(=O)c2sc3ccccc3c2Cl)cc1`, the “activity change, negative = inhibition” value is -17.3%. The same measure, in the same setting: as for `CCOc1ccccc1NC(=O)Cn1c(=O)n(-c2cccc(C)c2)c(=O)c2c1c1cc(OC)ccc1n2C`, the figure is -3.55%; as for `COc1ccc(-n2ccn(CC(=O)Nc3ccc(C)c(C)c3)c(=O)c2=O)cc1OC`, -11.1%.

For `Cc1cc(SCc2c(F)cccc2Cl)nc(=O)[nH]1`, the “activity change, negative = inhibition” value was 3.88%.

`CCc1ccccc1N(C)C(=O)C1CCCN(c2ncnc3onc(-c4ccc(F)cc4)c23)C1` (stereo not drawn): the “activity change, negative = inhibition” value was 3.29%. On the same count and under the same terms, as for `COc1ccccc1C1=Nc2cccc3cccc(c23)N1`, the figure is -6.48%; as for `COc1cc(Cl)ccc1Nc1ncc(C(=O)N2CCN(c3ccccc3OC)CC2)c2ccccc12`, 8.24%; as for `CC(OC(=O)CN1C(=O)COc2ccccc21)C(=O)NCc1ccc(F)cc1` (stereo not drawn), 5.02%. On to `Cc1cc(NS(=O)(=O)c2ccc(NC(=O)c3ccccc3C)cc2)nc(C)n1`, for which the “activity change, negative = inhibition” value is 2.95%.

Regarding `O=C(CN1CCN(c2ccc(Cl)cc2)CC1)c1ccccc1`, the Potency was 17.8 µM (active). For the molecule `NC(=O)C1(N2CCCCC2)CCN(C2CC(=O)N(Cc3ccc(N4CCCC4=O)cc3)C2=O)CC1` (stereo not drawn), the Potency is 25.1 µM (active). For the molecule `Cc1cccc(N2CCN(C(=O)CCn3c(=O)c4cccn4c4cccnc43)CC2C)c1` (stereo not drawn), the “activity change, negative = inhibition” value was -0.636%. With `O=C(c1cccc([N+](=O)[O-])c1)N1CCN(C(=O)c2ccco2)CC1`, the “activity change, negative = inhibition” value was -8%. The same measure, in the same setting: as for `CN1CCN(S(=O)(=O)c2ccc(N3CCN(c4ccccc4O)CC3)c([N+](=O)[O-])c2)CC1`, the figure is -15.4%.

As for `CCCNC(=O)c1ccc(Cn2c(SCC(N)=O)nc3ccccc3c2=O)cc1`, the “activity change, negative = inhibition” value was 5.19%. On the same count and under the same terms, to `CCCCNc1ccc(-c2nc(-c3ccncc3)no2)cc1[N+](=O)[O-]` belongs 2.16%. In the case of `CC(/C=C/C1(O)C(C)CC(=O)CC1(C)C)OC1OC(CO)C(O)C(O)C1O` (stereo not drawn), the Potency is 25.1 µM (active). On to `Cc1cccc(S(=O)(=O)c2cn(Cc3ccccc3)c3cc(N4CCOCC4)c(F)cc3c2=O)c1`, for which the “activity change, negative = inhibition” value was 1.91%.
